PubChem BioAssay (EPA / NIEHS)
Records with an inconclusive call do not appear. The source made the active and inactive calls. How the source made its calls: active means hit-call score of the fitted dose curve at least 0.9, where 1 is the maximum; inconclusive means response in the unintended direction; inactive means score below 0.9.

Experiments:
[1] = Tanguay_ZF_120hpf_EYE_legacy: (Legacy) Oregon State University Tanguay Lab 120 Hour Post-fertilization zebrafish Assay for Eye Malformation (AID 2283636);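 further: binary presence or absence of eye malformation scored by brightfield in 120 hpf larvae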
Method in brief: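 5D wild-type embryos, pronase-dechorionated at 4 hpf; static exposure 6–120 hpf, 28C, dark; DMSO 0.64% final; 5uM trimethyltin chloride positive control. Binary eye-defect scoring at 120 hpf; dead embryos not scored.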

[2] = Tanguay_ZF_120hpf_SNOU_legacy: (Legacy) Oregon State University Tanguay Lab 120 Hour Post-fertilization zebrafish Assay for Snout Malformation (AID 2283637)
Method in brief: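 Binary brightfield scoring of snout malformation at 120 hpf. Dechorionated 5D wild-type embryos, one per well, static exposure from 6 hpf at 28C, sealed and dark; final DMSO 0.64% (vol/vol), DMSO as baseline; 5uM trimethyltin chloride positive control.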

[3] = Tanguay_ZF_120hpf_JAW_legacy: (Legacy) Oregon State University Tanguay Lab 120 Hour Post-fertilization zebrafish Assay for Jaw Malformation (AID 2283638);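 on AC50: active means more embryos with jaw malformation than DMSO controls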
Method in brief: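 Binary jaw-malformation call at 120 hpf by brightfield microscopy. Embryos (Tropical 5D strain, chorion removed at 4 hpf) were dosed statically at 6 hpf, one per well, at 28C with 0.64% DMSO. Embryos that died were not scored.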

[4] = Tanguay_ZF_120hpf_OTIC_legacy: (Legacy) Oregon State University Tanguay Lab 120 Hour Post-fertilization zebrafish Assay for Otic Vesicle Malformation (AID 2283639)
Method in brief: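 Statically exposed wild-type 5D zebrafish embryos, kept sealed and dark at 28C through 120 hours post fertilization, were examined by brightfield microscopy for otic vesicle defects. Responses were recorded as present or absent and analysed relative to DMSO.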

[5] = Tanguay_ZF_120hpf_PE_legacy: (Legacy) Oregon State University Tanguay Lab 120 Hour Post-fertilization zebrafish Assay for Pericardial Edema (AID 2283640);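 on AC50: potency for increased incidence of pericardial edema versus DMSO baseline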
Method in brief: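 Scoring was binary, by brightfield microscopy at 120 hpf, and skipped where mortality occurred. Wild-type embryos were kept under sealed, foil-covered static exposure at 28C in 0.64% (vol/vol) DMSO.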

[6] = Tanguay_ZF_120hpf_SOMI_legacy: (Legacy) Oregon State University Tanguay Lab 120 Hour Post-fertilization zebrafish Assay for Somite Malformation (AID 2283647)
Method in brief: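 Binary somite-defect scoring at 120 hpf, omitted for embryos that died, in wild-type (Tropical 5D) zebrafish with chorion removed by pronase at 4 hpf; static exposure began 6 hpf, single embryos per well, 28C, 0.64% DMSO; fitted positive versus DMSO.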

[7] = Tanguay_ZF_120hpf_PFIN_legacy: (Legacy) Oregon State University Tanguay Lab 120 Hour Post-fertilization zebrafish Assay for Pectoral Fin Malformation (AID 2283648);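 further: each larva judged yes or no for fin defect by brightfield with dead larvae skipped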
Method in brief: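 Binary pectoral fin malformation call at 120 hpf by brightfield microscopy; 5D wild-type zebrafish, chorion removed at 4 hpf, one embryo per well from 6 hpf, static exposure at 28C; DMSO (0.64% final) as baseline.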

[8] = Tanguay_ZF_120hpf_CFIN_legacy: (Legacy) Oregon State University Tanguay Lab 120 Hour Post-fertilization zebrafish Assay for Caudal Fin Malformation (AID 2283649)
Method in brief: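 Binary brightfield scoring of caudal fin defects at 120 hpf after static, light-shielded exposure at 28C from 6 hpf. Tropical 5D embryos, chorion removed with pronase at 4 hpf, final DMSO 0.64%.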

[9] = Tanguay_ZF_120hpf_PIG_legacy: (Legacy) Oregon State University Tanguay Lab 120 Hour Post-fertilization zebrafish Assay for Pigmentation Malformation (AID 2283650);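 further: dechorionated Tropical 5D zebrafish embryos exposed singly from 6 to 120 hpf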
Method in brief: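 Brightfield scoring of pigmentation malformation at 120 hpf, recorded as binary present/absent per larva. Exposure: dechorionated 5D wild-type embryos, one per well, static from 6 hpf at 28C, final DMSO 0.64% (vol/vol). Dead embryos not scored.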

[10] = Tanguay_ZF_120hpf_BRAI_legacy: (Legacy) Oregon State University Tanguay Lab 120 Hour Post-fertilization zebrafish Assay for Brain Malformation (AID 2283641)
Method in brief: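 Binary brightfield scoring of brain malformation at 120 hpf in Tropical 5D larvae held under static exposure at 28C (0.64% v/v DMSO), non-mortality endpoints skipped if dead. Positive control: 5uM trimethyltin chloride; fit versus DMSO.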

Measured: AC50

C[C@]12C=CC3=C4CCC(=O)C=C4CC[C@H]3[C@@H]1CC[C@@H]2O
inactive: [4] | [6] | [7] | [8] | [9]
active: [1] 27.1 µM | [2] 43.3 µM | [3] 30.5 µM | [5] 29.9 µM

CCOc1cccc(C2(N3CCN(c4ccccc4)CC3)CCC(C)CC2)c1 (stereo unspecified)
inactive: [1] | [2] | [3] | [4] | [5] | [7] | [8] | [9]

ClC1=C(Cl)C2(Cl)C3C(Cl)C=CC3C1(Cl)C2(Cl)Cl (stereo unspecified)
inactive: [1] | [2] | [3] | [4] | [5] | [7] | [9]

Cc1ccc(N)cc1
inactive: [1] | [2] | [3] | [4] | [5] | [7] | [8] | [9]

Nc1ccc(Cl)cc1N
inactive: [1] | [2] | [3] | [4] | [5] | [7] | [8] | [9]

O=C(Nc1ccccc1)c1ccccc1I
inactive: [9]
active: [1] 10.5 µM | [2] 12.1 µM | [3] 50.4 µM | [4] 48 µM | [5] 43.5 µM | [7] 47.3 µM

CC(C)(O)c1cnn2c(-c3ccc(F)c(-c4c(F)cccc4C#N)c3)cnc2n1
inactive: [1] | [2] | [3] | [4] | [5] | [7] | [8] | [9]

CCCCC(CC)COC(=O)c1ccc(C(=O)OCC(CC)CCCC)c(C(=O)OCC(CC)CCCC)c1 (stereo unspecified)
inactive: [1] | [2] | [3] | [4] | [5] | [7] | [8] | [9]

c1ccc(N=Nc2ccccc2)cc1
inactive: [1] | [2] | [3] | [4] | [5] | [7] | [8]

Nc1ccc(Cc2ccc(N)cc2)cc1
inactive: [1] | [2] | [3] | [4] | [5] | [7] | [9]

COC(=O)Nc1nc2ccccc2[nH]1
active: [1] 46.4 µM
inactive: [2] | [3] | [4] | [5] | [6] | [7] | [8] | [9]

CC(C)COC(=O)c1ccccc1C(=O)OCC(C)C
inactive: [4] | [5] | [9]
active: [1] 30.5 µM | [2] 44.1 µM | [3] 29.7 µM | [7] 45.5 µM

CCCCOC(=O)c1ccccc1C(=O)OCc1ccccc1
inactive: [1] | [2] | [3] | [4] | [5] | [7] | [8]

CCCSC(=O)N(CCC)CCC
inactive: [1] | [2] | [3] | [4] | [5] | [7] | [8] | [9]

CCC[CH2][Sn]([Cl])([CH2]CCC)[CH2]CCC
inactive: [1] | [2] | [3] | [4] | [5] | [6] | [7] | [8] | [9]

[Cl-].[Cl-].[Hg+2]
active: [1] 1.05 µM | [2] 3.82 µM | [3] 3.12 µM | [4] 3.86 µM | [5] 3.82 µM | [7] 3.5 µM | [9] 1.05 µM

CN(C)c1ccccc1
inactive: [1] | [2] | [3] | [4] | [5] | [6] | [7] | [8] | [9]

CC(C)(C)OOC(C)(C)CCC(C)(C)OOC(C)(C)C
inactive: [1] | [2] | [3] | [5] | [7] | [9]

CC(C)(C)C(O)(CCc1ccc(Cl)cc1)Cn1cncn1 (stereo unspecified)
inactive: [1] | [2] | [4] | [5] | [6] | [8] | [9]

CC(C)(C)OOC(=O)c1ccccc1
inactive: [1] | [3] | [4] | [5] | [10] | [7] | [9]

O=C(N[C@H](c1ccccc1)[C@@H]1CN2CCC1CC2)c1c(Cl)ccc(C(F)(F)F)c1Cl
inactive: [2] | [4] | [5] | [10] | [7] | [9]

Clc1ccc(Cl)c(Cl)c1
inactive: [1] | [3] | [5] | [10] | [6] | [7] | [8] | [9]

[As]#[In]
inactive: [2] | [3] | [4] | [5] | [10] | [7] | [8] | [9]

C[N+](C)(C)CC1CO1 (stereo unspecified)
inactive: [3] | [4] | [5] | [9]

c1ccc2c(c1)-c1cccc3cccc-2c13
inactive: [7] | [9]

CCN(CC)CCO
inactive: [1] | [4] | [5] | [7] | [9]

O=P(OCCCl)(OCCCl)OCCCl
inactive: [1] | [2] | [3] | [4] | [7] | [9]

Brc1ccc(Oc2ccccc2)cc1
inactive: [1] | [3] | [4] | [7] | [9]

Clc1ccc(C(c2ccc(Cl)cc2)C(Cl)(Cl)Cl)cc1
inactive: [2] | [3] | [4] | [5] | [7] | [9]

CCCCCCCCn1sccc1=O
inactive: [1] | [3] | [4] | [5] | [7] | [9]

Oc1ccccc1Cl
inactive: [1] | [4] | [9]

O=Cc1ccco1
inactive: [1] | [2] | [3] | [5] | [10] | [7] | [9]

Nc1cc(Cl)cc(C(=O)O)c1Cl
inactive: [1] | [2] | [3] | [5] | [7] | [9]

CCCCCCCCOC(=O)c1ccc(C(=O)OCCCCCCCC)c(C(=O)OCCCCCCCC)c1
inactive: [2] | [4] | [5] | [7] | [9]

CS(=O)(=O)NC(=O)c1cc(Oc2ccc(C(F)(F)F)cc2Cl)ccc1[N+](=O)[O-]
inactive: [1] | [2] | [3] | [5] | [10] | [6] | [7] | [8] | [9]

C=CCc1ccc2c(c1)OCO2
inactive: [1] | [2] | [3] | [5] | [10] | [7] | [9]

O=[N+]([O-])C(Br)(CO)CO
inactive: [1] | [2] | [4] | [6] | [7] | [9]

O=[N+]([O-])c1ccc(Oc2ccc(Cl)cc2Cl)cc1
inactive: [1] | [4] | [5] | [10] | [6] | [7]

Cc1ccc(N)c(N)c1
inactive: [1] | [2] | [4] | [5] | [6] | [7] | [8] | [9]

ClC1=C(Cl)[C@]2(Cl)[C@H]3[C@H]([C@@H]4C=C[C@H]3C4)[C@@]1(Cl)C2(Cl)Cl
inactive: [2] | [3] | [4] | [5] | [10] | [6] | [7] | [9]

O=C(O)C1C2CCC(O2)C1C(=O)O (stereo unspecified)
inactive: [1] | [2] | [3] | [5] | [6] | [7] | [8]

CN(C)[C@@H]1C(=O)C(C(N)=O)=C(O)[C@@]2(O)C(=O)C3=C(O)c4c(O)cccc4[C@@](C)(O)[C@H]3C[C@@H]12
inactive: [1] | [2] | [3] | [5] | [7] | [9]

N#CC(Br)Br
inactive: [2] | [3] | [4] | [5] | [6] | [7]

c1ccc(NNc2ccccc2)cc1
inactive: [1] | [2] | [4] | [5] | [10] | [8] | [9]

ClCCOCCCl
inactive: [2] | [3] | [5] | [6] | [7] | [9]
